Inconclusive results are not listed. Where a call stands in place of a potency, no number is given. The source made the active and inactive calls. Calls come from the whole dose curve; as a rule, active = well fitted cell-killing curve with a large enough effect; inconclusive = small, poorly fitted or top-dose-only effect; inactive = no such curve, though single readings can be large or run the other way.
assay: qHTS of pediatric cancer cell lines to identify multiple opportunities for drug repurposing: Primary screen for NB1643 cells (AID 1347099); conditions: NB1643 neuroblastoma viability, CellTiter-Glo luminescence, 48 h; series mostly up to 46 µM; note: nearly all actives have a fitted effect of over 50% in size
Excerpt: Drug repurposing or repositioning has been offered as a strategy for drug development in oncology programs. This approach has special potential for childhood cancers and other rare or orphan diseases, where the expected return on new drug development has been a disincentive to pharmaceuticals. […] In this project we exploit the poly-pharmacology of drugs to discover new indications via phenotypic screening of a panel of 19 well-characterized cell lines derived from solid tumors seen in children and adolescents. The goal is to identify approved drugs with previously unrecognized anticancer properties that has the potential to reveal new mechanisms and biological processes involved in carcinogenesis or drug resistance. We employed a titration-based paradigm (quantitative high-throughput screening or qHTS), where all compounds were tested at multiple concentrations for their effect on cell viability. Concentration-response curves (CRCs) were derived directly from the primary screen, and both potency and efficacy values were used to identify compounds with robust bioactivity profiles. We screened the NIH Chemical Genomics Center (NCGC) Pharmaceutical Collection (NPC) and Mechanism Interrogation Plate (MIPE) small molecule collections of approved and investigational compounds against these cell lines; and measured metabolically active cells after 48 hours of compound treatment as a proxy for cell viability. […] Assay Submitter: Nathalia J. Martinez, National Center for Advancing Translational Sciences, National Institutes of Health, Rockville, MD, USA; email: natalia.martinez@nih.gov Shen, M et al. Quantitative high-throughput phenotypic screening of pediatric cancer cell lines identifies multiple opportunities for drug repurposing. Oncotarget 2017 Dec 19;9(4):4758-4772. PMID 29435139.
The cells were obtained from University of North Carolina (UNC), Pediatric Preclinical Testing Program (PPT), and Coriell Institute (CI). qHTS cell viability assay: Cells were assayed in growth media at a density of 500-1,000 cells/well. Five microliters of cells were dispensed into 1,536-well, white, solid-bottom, TC-treated plates (Greiner Bio One) using a multidrop dispenser and incubated at 37 degrees C, 5% CO2, under a humidified atmosphere for 5 hours. Twenty-three nanoliters of compounds and controls (neutral control DMSO or positive control bortezomib at final concentration of 2.3 µM) were subsequently transferred by Kalypsys pintool. For primary screens, the MIPE collection was tested at 11-point dilutions (final concentrations range from 0.78 nM to 46 µM) and the NPC collection at 8-point dilutions (final concentrations range from 0.59 nM to 46 µM). Compounds tested in follow-up screens were assayed at 11-point dilutions. Cells were incubated for 48 hours, followed by addition of 3 µL of CellTiter-Glo (Promega). After a 15 min incubation at room temperature, samples were analyzed for luminescence intensity using a ViewLux High-throughput CCD imager equipped with clear filters.
Potency is the fitted concentration of half-maximal effect.

SMILES	Potency
C[C@H]1[C@H]2CC[C@H]3[C@@H]4CC=C5C[C@@H](N(C)C)CC[C@]5(C)[C@H]4CC[C@]23CN1C	inactive
CC(=O)O[C@H]1C[C@@H]2CC[C@@H]3[C@H](CC[C@@]4(C)[C@H]3C[C@H]([N+]3(C)CCCCC3)[C@@H]4OC(C)=O)[C@@]2(C)C[C@@H]1N1CCCCC1	inactive
NS(=O)(=O)c1cc(C(=O)O)cc(N2CCCC2)c1Oc1ccccc1	inactive
CN1CCC[C@@H]1CCO[C@](C)(c1ccccc1)c1ccc(Cl)cc1	inactive
FC(F)(F)C(F)(F)C(F)(F)C(F)(F)C(F)(F)C(F)(F)C(F)(F)C(F)(F)Br	inactive
Nc1ccc(S(=O)(=O)Nc2cnc3ccccc3n2)cc1	inactive
Cc1ccc(O)c([C@H](CCN(C(C)C)C(C)C)c2ccccc2)c1	inactive
CCCCC(CC)COC(=O)/C=C/c1ccc(OC)cc1 (stereo not given)	inactive
C=C[C@@]1(C)CC(=O)[C@]2(O)[C@@]3(C)[C@@H](O)CCC(C)(C)[C@@H]3[C@H](O)[C@H](OC(C)=O)[C@@]2(C)O1	inactive
Oc1ccc(Cl)cc1Cc1cc(Cl)ccc1O	9.44 µM (active)
CN(CCCN1c2ccccc2CCc2ccccc21)CC(=O)c1ccc(Cl)cc1	inactive
CC(=O)N[C@@H](CCC(=O)O)C(=O)O	inactive
CCCCCCCCCCCCSCCOCCO	inactive
C[C@@H](O)[C@H]1C(=O)N2C(C(=O)O)=C(S[C@@H]3CN[C@H](CNS(N)(=O)=O)C3)[C@H](C)[C@H]12	inactive
Cc1cn([C@H]2C[C@H](F)[C@@H](CO)O2)c(=O)[nH]c1=O	inactive
C[C@@]12C(=O)OC(=O)[C@]1(C)C1CCC2O1	1.19 µM (active)
CC(=O)O[C@]1(C(C)=O)CC[C@H]2[C@@H]3C=C(C)C4=CC(=O)CC[C@]4(C)[C@H]3CC[C@@]21C	inactive
N/C(=N\N=C\c1ccc(Cl)cc1)N/N=C/c1ccc(Cl)cc1	inactive
N[C@H](C(=O)O)[C@@H](O)c1ccc(O)c(O)c1	inactive
O=C1OC2(c3ccccc31)c1cc(Br)c(O)c(Br)c1Oc1c2cc(Br)c(O)c1Br	inactive

SMILES	Potency
CC(C)(C)NC[C@H](O)COc1nsnc1N1CCOCC1	inactive
CCCCCCCCCCC[C@@H](C[C@@H]1OC(=O)[C@H]1CCCCCC)OC(=O)[C@H](CC(C)C)NC=O	inactive
CC(=O)Nc1ccc(CC(=O)O)cc1	inactive
NC(=O)C1(N2CCCCC2)CCN(CCCC(=O)c2ccc(F)cc2)CC1	inactive
C#C[C@]1(O)CC[C@H]2[C@@H]3CCC4=Cc5oncc5C[C@]4(C)[C@H]3CC[C@@]21C	inactive
CCCCCCCC/C=C\CCCCCCCCN	inactive
COc1ccc(CCN(C)CCCN2CCc3cc(OC)c(OC)cc3CC2=O)cc1OC	inactive
Cn1c(=O)c2[nH]c(Br)nc2n(C)c1=O	inactive
Cc1cc(C)cc(OCC2CNC(=O)O2)c1 (stereo not given)	inactive
COP(=O)(OC)OC(c1ccc(Cl)cc1)P(=O)(OC)OC (stereo not given)	inactive
C[N+]1(CC2COC(c3ccccc3)(C3CCCCC3)O2)CCCCC1 (stereo not given)	inactive
CCCCCCCCCCCCCCCCO	inactive
O=C1C(=O)c2ccccc2C(O)=C1C1CCC(c2ccc(Cl)cc2)CC1 (stereo not given)	inactive
Cc1cccc(C)c1NC(=O)CN1CCCCCC1	inactive
CCOc1ccc(NC(C)=O)cc1	inactive
CC(C)(C)NCC(O)COc1cccc2c1C[C@H](O)[C@H](O)C2 (stereo not given in full)	inactive
CCOc1ccccc1OCCN[C@H](C)Cc1ccc(OC)c(S(N)(=O)=O)c1	inactive
Cc1ncc(CO)c(C=O)c1O	inactive
O=C(O)c1ccc(S(=O)(=O)N(Cl)Cl)cc1	inactive
NC(=O)c1ccccc1O	inactive

— PubChem BioAssay (NCATS)
